These results are taken from PubChem BioAssay (NCATS).

One assay relates to W2. The experiment in a line: qHTS profiling for inhibitors of Plasmodium falciparum proliferation (AID 504749). Further: nearly all actives have a fitted effect of over 60% in size. Conditions: P. falciparum in erythrocytes, SYBR Green DNA, 72 h; series mostly up to 28.7 µM. A digest of the protocol: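 P. falciparum-infected erythrocytes (0.3% parasitemia, 2.5% hematocrit final) were exposed to compounds for 72 h at 37 C in 5% CO2, then lysed with SYBR Green buffer overnight at room temperature; parasite DNA fluorescence was normalized to artemisinin and DMSO controls.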

For another assay, the system named is CRL-7250. The experiment in a line: Cytotoxic Profiling of Annotated Libraries Using Quantitative High-Throughput Screening (AID 1296008). Further: nearly all actives have a fitted effect of over 60% in size. On max response: on the % scale 0 is the no-effect control and ±100 the full control effect. The following applies: Five cell lines viability, CellTiter-Glo ATP luminescence, 48-72 h; max response: hits give low values. An outline of the steps:
(§1)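 Compounds were pin-transferred onto cells and incubated 48 or 72 hr at 37 degree Celsius, 95% humidity. CellTiter-Glo was added, plates sat 10 min at room temperature, then ATP-coupled luminescence was imaged as the viability read-out.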

In the next assay the test system is HEK293. The assay is described as above. The following applies: Five cell lines viability, CellTiter-Glo ATP luminescence, 48-72 h; max response: hits give low values. An outline of the steps: as §1
Background: In ATP-based viability assays light output follows the ATP content of the culture.

For assay [1], the system named is HaCat. The description is as above. The following applies: Five cell lines viability, CellTiter-Glo ATP luminescence, 48-72 h; max response: hits give low values. A digest of the protocol:
as §1

A further assay relates to KB-3-1. Described as above. The following applies: Five cell lines viability, CellTiter-Glo ATP luminescence, 48-72 h; max response: hits give low values. An outline of the steps: as §1
The test system of assay [2] is HACAT. The experiment in a line: qHTS assay to identify novel small-molecules to repurpose for Merkel cell carcinoma treatment (AID 1296009). Further: nearly all actives have a fitted effect of over 60% in size. Conditions: MCC and control cell lines, CellTiter-Glo viability, 72 h; at 44.8 µM (top of the series) unless noted. An outline of the steps: (§2)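 Cells exposed to NPC (8-point) and MIPE (11-point) compound dilutions for 72 hr at 37 degree celsius; viability read by CellTiter-Glo luminescence, normalized to no-cell and DMSO in-plate controls.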
On the technique in general: qHTS replaces the single test concentration by a dilution series.

The test system of the next assay is MCC-13. Described as above. Conditions: MCC and control cell lines, CellTiter-Glo viability, 72 h; series mostly up to 46 µM. An outline of the steps: as §2
A further assay deals with MCC-26. The description is as above. Conditions: MCC and control cell lines, CellTiter-Glo viability, 72 h; series mostly up to 46 µM. An outline of the steps:
as §2

A further assay deals with MKL-1. The description is as above. Conditions: MCC and control cell lines, CellTiter-Glo viability, 72 h; series mostly up to 46 µM. An outline of the steps: as §2
The next assay has as its system UISO. The description is as above. The following applies: MCC and control cell lines, CellTiter-Glo viability, 72 h; series mostly up to 46 µM. A digest of the protocol: as §2
Another assay has as its system WaGa. The description is as above. The following applies: MCC and control cell lines, CellTiter-Glo viability, 72 h; series mostly up to 46 µM. A digest of the protocol: as §2
The next assay deals with C33A. As to the kind of experiment: Primary qHTS to identify gynecologic anti-cancer compounds using libraries of approved drugs and bioactive compounds (AID 1345084). Further: nearly all actives have a fitted effect of over 55% in size. The following applies: Gynecologic cancer cell panel viability, ATPlite luminescence, 48 h; series mostly up to 57.5 µM. A digest of the protocol: (§3)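 Cell viability after 48 h drug treatment, ATPlite luminescence readout; five doses.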

For a further assay, the system named is CAOV3. Described as above. The following applies: Gynecologic cancer cell panel viability, ATPlite luminescence, 48 h; series mostly up to 57.5 µM. A digest of the protocol:
as §3

The next assay concerns CASKI. Described as above. The following applies: Gynecologic cancer cell panel viability, ATPlite luminescence, 48 h; series mostly up to 57.5 µM. A digest of the protocol: as §3
For another assay, the system named is Es-2. Described as above. Conditions: Gynecologic cancer cell panel viability, ATPlite luminescence, 48 h; series mostly up to 57.5 µM. An outline of the steps: as §3
In the next assay the test system is HeLa. The assay is described as above. The following applies: Gynecologic cancer cell panel viability, ATPlite luminescence, 48 h; series mostly up to 57.5 µM. An outline of the steps: as §3
The next assay has as its system MKL-2. As to the kind of experiment: qHTS assay to identify novel small-molecules to repurpose for Merkel cell carcinoma treatment (AID 1296009). Further: nearly all actives have a fitted effect of over 60% in size. The following applies: MCC and control cell lines, CellTiter-Glo viability, 72 h; series mostly up to 46 µM. A digest of the protocol: as §2
The test system of assay [3] is NIH3T3. The experiment in a line: Cytotoxic Profiling of Annotated Libraries Using Quantitative High-Throughput Screening (AID 1296008). Further: nearly all actives have a fitted effect of over 60% in size. On max response: on the % scale 0 is the no-effect control and ±100 the full control effect. Conditions: Five cell lines viability, CellTiter-Glo ATP luminescence, 48-72 h; max response: hits give low values. An outline of the steps:
as §1

Assay [4] concerns NIH3T3. As to the kind of experiment: qHTS assay to identify novel small-molecules to repurpose for Merkel cell carcinoma treatment (AID 1296009). Further: nearly all actives have a fitted effect of over 60% in size. The following applies: MCC and control cell lines, CellTiter-Glo viability, 72 h; at 44.8 µM (top of the series). A digest of the protocol: as §2

Results filed as inconclusive are left out. Unmarked numbers belong to inactive results. Active and inactive are the calls of the source. The call rests on the fitted dose curve; in most records, active means well fitted curve in the direction sought with a large enough effect; inconclusive means small, poorly fitted or top-dose-only effect, or another doubt; inactive means no such curve, though single readings can be large; an effect the other way counts as inactive or inconclusive.
Potency means the concentration at half of the fitted maximal effect.

As for `CC(=O)O[C@]1(C(C)=O)CC[C@H]2[C@@H]3C=C(Cl)C4=CC(=O)CC[C@]4(C)[C@H]3CC[C@@]21C`, the Potency with W2 was 10700 nM (active); with HEK293 it was 18800 nM (active). Besides, the results for the max response in the assay on CRL-7250 and in the assay with KB-3-1 were -6.12% and 2.1%, respectively. Moreover, the compound was classed as inactive in the assay with HaCat [1] and with HACAT [2]. For the same compound, the Potency entry in the assay on MCC-13, in the assay on MCC-26, in the assay on MKL-1, in the assay with UISO, with WaGa and in the assay with C33A was “inactive” in each case. Further, the Potency result with CAOV3, in the assay on CASKI, in the assay on Es-2 and in the assay with HeLa was “inactive” throughout.
As to `O=C(Nc1ccc([N+](=O)[O-])cc1)Nc1ccc([N+](=O)[O-])cc1`, the results for the Potency in the assay with W2 and with HEK293 were 2390 nM (active) and 8410 nM (active), respectively. Moreover, the results for the max response with CRL-7250 and with KB-3-1 were -8.01% and -1.19%, respectively. In addition, the outcome with HaCat [1] and in the assay on HACAT [2] was inactive. The Potency result in the assay with MCC-13, in the assay with MCC-26, in the assay with MKL-1, in the assay on MKL-2, in the assay with UISO and in the assay with WaGa was “inactive” each time. The Potency entry in the assay on C33A, with CAOV3, with CASKI, in the assay with Es-2 and in the assay with HeLa was “inactive” each time.
For `C[C@H]1O[C@@H](O[C@H]2CC[C@@]3(C)[C@H](CC[C@@H]4[C@@H]3C[C@@H](O)[C@]3(C)[C@@H](C5=CC(=O)OC5)CC[C@]43O)C2)C[C@H](O)[C@@H]1O[C@H]1C[C@H](O)[C@H](O[C@H]2C[C@H](O)[C@H](O[C@@H]3O[C@H](CO)[C@@H](O)[C@H](O)[C@H]3O)[C@@H](C)O2)[C@@H](C)O1`, the Potency was 211 nM (active) in the assay with CRL-7250; 188 nM (active) in the assay with HEK293; 596 nM (active) in the assay on HaCat [1]; 259 nM (active) in the assay on KB-3-1; 335 nM (active) in the assay on MCC-13; 668 nM (active) in the assay on MCC-26. Further, the Potency in the assay on MKL-1 is 531 nM (active); with MKL-2, 299 nM (active); in the assay with UISO, 299 nM (active); in the assay on C33A, 282 nM (active); in the assay on CAOV3, 501 nM (active); in the assay with CASKI, 1580 nM (active). Moreover, the Potency with Es-2 was 447 nM (active); in the assay with HeLa, 355 nM (active).
For the compound `NCCNc1cccc2ccccc12`, the max response with CRL-7250 is -3.59%; in the assay on HEK293, -7.17%; in the assay on HaCat [1], -24.9%; in the assay on KB-3-1 it was -12.5%; with NIH3T3 [3], 0.794%. Further, the Potency result with MCC-13, with UISO, in the assay on C33A, in the assay on CAOV3, in the assay on CASKI and in the assay with Es-2 was “inactive” in each case. The Potency entry with HeLa is “inactive”.
`O=C(NCCc1c[nH]c2ccccc12)c1cccnc1`: the Potency entry in the assay with W2, in the assay with MCC-13, in the assay on MKL-1, in the assay on MKL-2, in the assay on UISO and with WaGa was “inactive” throughout. In addition, the Potency result in the assay with C33A, in the assay with CAOV3, with CASKI and in the assay with HeLa was “inactive” throughout. The max response is 2.2% in the assay with CRL-7250; -10.1% with HEK293; -2.67% in the assay with HaCat [1]; -10.3% in the assay with KB-3-1; 0.897% in the assay on NIH3T3 [3].
For the compound `CC(=C(CCOC(=O)C(C)C)SSC(CCOC(=O)C(C)C)=C(C)N(C=O)Cc1cnc(C)nc1N)N(C=O)Cc1cnc(C)nc1N`, the max response was 0.406% in the assay on CRL-7250 and -4.89% in the assay with HEK293. The call in the assay on HaCat [1], in the assay on NIH3T3 [3], in the assay on HACAT [2] and in the assay on NIH3T3 [4] was inactive. Besides, the Potency entry with MCC-13, in the assay with MCC-26, in the assay with MKL-1, with UISO, in the assay with WaGa and in the assay with C33A was “inactive” in each case. Besides, the Potency entry with CAOV3, with CASKI, in the assay with Es-2 and in the assay on HeLa was “inactive” each time.
As for `Nc1ccc(C(=O)NCC(=O)O)cc1`, the Potency entry with W2, in the assay on MCC-26, in the assay on MKL-1, with MKL-2, with UISO and in the assay on WaGa was “inactive” throughout. For the same compound, the Potency result in the assay with C33A, with CAOV3, in the assay with CASKI, with Es-2 and in the assay with HeLa was “inactive” each time. Also, the max response is -1.17% in the assay on CRL-7250; 0.145% in the assay with HEK293; 0.603% in the assay on HaCat [1]; 28.3% with KB-3-1; -6.17% in the assay on NIH3T3 [3].
Regarding `COc1cc([C@H]2Oc3cc([C@H]4Oc5cc(O)cc(O)c5C(=O)[C@@H]4O)ccc3O[C@@H]2CO)ccc1O`, the outcome with CRL-7250 was inactive. Also, the max response is -17.6% with HEK293, -5.16% in the assay on HaCat [1] and 47.9% in the assay with KB-3-1. In addition, the Potency result in the assay with MCC-13, in the assay on MCC-26, in the assay with MKL-1, with MKL-2, with UISO and in the assay with WaGa was “inactive” in each case. Further, the Potency result in the assay on C33A, with CAOV3, in the assay with CASKI, with Es-2 and with HeLa was “inactive” each time.
For the compound `Cc1cn([C@H]2C[C@H](F)[C@@H](CO)O2)c(=O)[nH]c1=O`, the compound was called inactive with CRL-7250, in the assay with HaCat [1] and with HACAT [2]. Moreover, the max response is 0.5% in the assay on HEK293 and -16.7% in the assay with NIH3T3 [3]. Moreover, the Potency result in the assay with MCC-13, in the assay on MCC-26, in the assay on MKL-1, in the assay on MKL-2, in the assay with UISO and in the assay on WaGa was “inactive” throughout. Moreover, the Potency entry in the assay with C33A, in the assay with CAOV3, in the assay on CASKI, in the assay on Es-2 and with HeLa was “inactive” in each case.
